In PubChem BioAssay (EPA / NIEHS):
Where “and” joins values, the source holds several entries; their conditions need not be identical. Equal entries are not always repeated. Inconclusive results are not listed. Some structures have more than one record in an assay (separate samples or runs), and their calls can disagree. Calls of active or inactive are those of the source. How the source made its calls: active means hit-call score of the fitted dose curve at least 0.9, where 1 is the maximum; inconclusive means response in the unintended direction; inactive means score below 0.9.

Assays:
[1] = test system: turtle Estrogen Receptor (ERa), gene 101933533; assay: ATG_trERa_XSP2: Attagene TRANS-FACTORIAL Multi-Species (XSP2) HepG2 Assay for turtle Estrogen Receptor (ERa) (AID 2283812);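 further: actives raise reporter signal above DMSO so AC50 reflects agonist activity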
Summary of the method: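 Readout is reporter mRNA quantified by RT-PCR with capillary electrophoresis after 24 h compound exposure, increase relative to DMSO. Uses transiently transfected human HepG2 liver cells carrying a chimeric turtle ERa-Gal4 receptor driving GAL4-UAS reporters.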

[2] = biological target: GAL4 Transcription Factor (Internal Marker), GAL4 (gene 855828) (UniProt P04386); assay: ATG_GAL4_XSP2: Attagene TRANS-FACTORIAL Multi-Species (XSP2) HepG2 Assay for GAL4 Transcription Factor (Internal Marker) (AID 2283814);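 further: GAL4 reporter mRNA background control in MRTU transfected cells not a receptor target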
Summary of the method: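 Background-control readout: gain-of-signal fitted against DMSO. After 24 h exposure of transfected HepG2 (MRTU, GAL4-UAS reporters; 3 nM 6-alpha-fluorotestosterone, 1.5 nM norgestrel present), transcripts quantified by RT-PCR and capillary electrophoresis fluorescence.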

[3] = biological target: zebrafish Estrogen Receptor (ER1), esr1 (gene 259252) (UniProt P57717); assay: ATG_zfER1_XSP2: Attagene TRANS-FACTORIAL Multi-Species (XSP2) HepG2 Assay for zebrafish Estrogen Receptor (ER1) (AID 2283816)
Summary of the method: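 After 24 h compound exposure, RNA from transfected HepG2 cells was reverse-transcribed and reporter transcripts resolved by capillary electrophoresis. The TRANS format reads exogenous zebrafish ER1-Gal4 chimera activity on GAL4-UAS elements; gain of signal against DMSO.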

[4] = biological target: chicken Estrogen Receptor (ERa), ESR1 (gene 396099) (UniProt P06212); assay: ATG_chERa_XSP2: Attagene TRANS-FACTORIAL Multi-Species (XSP2) HepG2 Assay for chicken Estrogen Receptor (ERa) (AID 2283817);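 further: actives raise reporter signal above DMSO so AC50 reflects ER activation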
Summary of the method: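 Readout: fluorescent reporter-transcript fragments resolved by capillary electrophoresis after RT-PCR and HpaI cut. Chicken ERa-Gal4 fusion in transiently transfected HepG2, dosed for 24 h; activity taken as increase over DMSO baseline.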

[5] = biological target: Estrogen receptor beta (Homo sapiens) (UniProt Q92731); assay: ATG_hERb_XSP2: Attagene TRANS-FACTORIAL Multi-Species (XSP2) HepG2 Assay for human Estrogen Receptor (ERb) (AID 2283813);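 further: actives raise reporter mRNA above DMSO so AC50 reflects agonist induction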
Summary of the method: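 Transient TRANS reporter system in HepG2: after 24 h of chemical, RNA is reverse-transcribed, reporter cDNA amplified, FAM-labelled and sized by capillary electrophoresis. Induction of the human ERb-Gal4 reporter is measured relative to DMSO.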

[6] = ATG_M_19_XSP1: Attagene TRANS-FACTORIAL Multi-Species (XSP1) HepG2 Assay for M19 Transcription Factor (Internal Marker) (AID 2283798)
Summary of the method: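 Readout is reporter mRNA induction quantified via RT-PCR, 6-FAM labeling, HpaI digestion and capillary electrophoresis, fitted in the positive direction versus DMSO baseline. Transfected HepG2 cells exposed 24 h, medium including 3 nM 6-alpha-fluorotestosterone.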

[7] = ATG_M_32_XSP1: Attagene TRANS-FACTORIAL Multi-Species (XSP1) HepG2 Assay for M32 Transcription Factor (Internal Marker) (AID 2283799)
Summary of the method: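 Reporter transcripts from the M32 internal-control unit measured by RT-PCR, FAM labelling, HpaI digestion and capillary electrophoresis after 24 h compound exposure of transfected HepG2, 3 nM 6-alpha-fluorotestosterone included; DMSO baseline, positive-direction fit.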

[8] = test system: zebrafish Peroxisome Proliferator-activated Receptor gamma (PPARg), gene 557037; assay: ATG_zfPPARg_XSP1: Attagene TRANS-FACTORIAL Multi-Species (XSP1) HepG2 Assay for zebrafish Peroxisome Proliferator-activated Receptor gamma (PPARg) (AID 2283801)
Summary of the method: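 Trans-activation readout of chimeric zebrafish PPARg–GAL4 in transiently transfected human HepG2 cells, 24 h chemical exposure (medium includes 3 nM 6-alpha-fluorotestosterone). Reporter transcripts measured by RT-PCR and capillary electrophoresis, fitted as gain over DMSO.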

[9] = biological target: mouse Peroxisome Proliferator-activated Receptor gamma (PPARg), Pparg (gene 19016) (UniProt P37238); assay: ATG_mPPARg_XSP1: Attagene TRANS-FACTORIAL Multi-Species (XSP1) HepG2 Assay for mouse Peroxisome Proliferator-activated Receptor gamma (PPARg) (AID 2283802)
Summary of the method: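 Readout is reporter mRNA induction, measured by RT-PCR with 6-FAM labelling, HpaI digestion and capillary electrophoresis, 24 h post-dose relative to DMSO. Transient multi-reporter transfection of human HepG2 with mouse PPARg–GAL4 fusion; 3 nM 6-alpha-fluorotestosterone included.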

[10] = biological target: Nuclear receptor subfamily 1 group I member 2 (Mus musculus) (UniProt O54915); assay: ATG_mPXR_XSP1: Attagene TRANS-FACTORIAL Multi-Species (XSP1) HepG2 Assay for mouse Pregnane X Receptor (PXR) (AID 2283803)
Summary of the method: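 Transiently transfected HepG2 cells expressing a receptor-Gal4 chimera drive a GAL4-UAS reporter; 3 nM 6-alpha-fluorotestosterone included. Reporter mRNA read 24 h post-dose by RT-PCR and capillary electrophoresis; gain of signal relative to DMSO.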

[11] = biological target: frog Thyroid hormone Receptor alpha (TRa), thra-a (gene 397942) (UniProt P15204); assay: ATG_frTRa_XSP1: Attagene TRANS-FACTORIAL Multi-Species (XSP1) HepG2 Assay for frog Thyroid hormone Receptor alpha (TRa) (AID 2283804)
Summary of the method: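 Reporter transcript induction, measured by RT-PCR with 6-FAM labelling and capillary electrophoresis, 24 hr after dosing transiently transfected HepG2 cells expressing a frog TRa-GAL4 fusion; medium contained 3 nM 6-alpha-fluorotestosterone; increase over DMSO scored.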

[12] = test system: turtle Thyroid Hormone Receptor, alpha (TRa), gene 101949057; assay: ATG_trTRa_XSP1: Attagene TRANS-FACTORIAL Multi-Species (XSP1) HepG2 Assay for turtle Thyroid Hormone Receptor, alpha (TRa) (AID 2283806)
Summary of the method: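 After 24 h chemical exposure, reporter transcripts were measured by RT-PCR with fluorescent primer extension, HpaI digestion and capillary electrophoresis. Cells were transiently transfected HepG2 expressing exogenous NR-Gal4 chimeras; medium contained 3 nM 6-alpha-fluorotestosterone; fitted upward relative to DMSO.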

[13] = biological target: zebrafish Thyroid Hormone Receptor beta (TRb), thrb (gene 30607) (UniProt Q9PVE4); assay: ATG_zfTRb_XSP1: Attagene TRANS-FACTORIAL Multi-Species (XSP1) HepG2 Assay for zebrafish Thyroid Hormone Receptor beta (TRb) (AID 2283809)
Summary of the method: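 HepG2 cells transiently transfected with multiplexed GAL4-UAS reporter units expressing chimeric zebrafish TRb–Gal4. Dosed 24 h with 3 nM 6-alpha-fluorotestosterone present; reporter mRNA measured by RT-PCR, HpaI digestion and capillary electrophoresis; gain of signal versus DMSO.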

[14] = ATG_XTT_Cytotoxicity_XSP1: Cytotoxicity Assessment in the Attagene TRANS-FACTORIAL Multi-Species (XSP1) HepG2 Assay (AID 2283810)
Summary of the method: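 XTT viability readout taken at 24 hours post-dosing in HepG2 liver cells co-treated with 3 nM 6-alpha-fluorotestosterone. Signal loss relative to DMSO controls reflects cytotoxicity.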

[15] = biological target: human Thyroid hormone Receptor alpha (TRa), THRA (gene 7067) (UniProt P10827); assay: ATG_hTRa_XSP1: Attagene TRANS-FACTORIAL Multi-Species (XSP1) HepG2 Assay for human Thyroid hormone Receptor alpha (TRa) (AID 2283805)
Summary of the method: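 Reporter transcripts from the human TRa-Gal4 TRANS unit quantified by RT-PCR, fluorescent labeling and capillary electrophoresis after 24 hours of chemical exposure in transfected HepG2 cells; medium contains 3 nM 6-alpha-fluorotestosterone. Positive direction fit against DMSO.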

[16] = biological target: zebrafish Thyroid Hormone Receptor alpha (TRa), thraa (gene 30670) (UniProt Q98867); assay: ATG_zfTRa_XSP1: Attagene TRANS-FACTORIAL Multi-Species (XSP1) HepG2 Assay for zebrafish Thyroid Hormone Receptor alpha (TRa) (AID 2283807)
Summary of the method: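 Reporter transcripts driven by a chimeric zebrafish TRa–Gal4 protein were measured by RT-PCR with fluorescent labelling and capillary electrophoresis. These came from transiently transfected HepG2 cells after 24 h chemical exposure, with 3 nM 6-alpha-fluorotestosterone added; baseline was DMSO.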

[17] = biological target: human Thyroid hormone Receptor beta (TRb), THRB (gene 7068) (UniProt P10828); assay: ATG_hTRb_XSP1: Attagene TRANS-FACTORIAL Multi-Species (XSP1) HepG2 Assay for human Thyroid hormone Receptor beta (TRb) (AID 2283808)
Summary of the method: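 Readout is reporter mRNA induction measured by RT-PCR, fluorescent labelling and capillary electrophoresis, fitted upward relative to DMSO. Transiently transfected human HepG2 cells expressing NR-Gal4 chimeras were dosed for 24 h, medium containing 3 nM 6-alpha-fluorotestosterone.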

[18] = test system: turtle Androgen Receptor (AR), gene 101947425; assay: ATG_trAR_XSP2: Attagene TRANS-FACTORIAL Multi-Species (XSP2) HepG2 Assay for turtle Androgen Receptor (AR) (AID 2283815);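 on AC50: potency for gain of reporter signal meaning activation above DMSO baseline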
Summary of the method: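 Reporter transcripts were quantified via RT-PCR and capillary electrophoresis and fitted upward against DMSO. Transiently transfected human HepG2 cells carrying NR-Gal4 chimeras were exposed 24 h, with 3 nM 6-alpha-fluorotestosterone plus 1.5 nM norgestrel added.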

[19] = ATG_M_61_XSP1: Attagene TRANS-FACTORIAL Multi-Species (XSP1) HepG2 Assay for M61 Transcription Factor (Internal Marker) (AID 2283797)
Summary of the method: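 Background-control readout: reporter transcripts measured by RT-PCR and capillary electrophoresis 24 h after dosing transiently transfected HepG2 multi-reporter cells, with 3 nM 6-alpha-fluorotestosterone present. Fitted in the positive direction relative to DMSO.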

[20] = biological target: Peroxisome proliferator-activated receptor gamma (Homo sapiens) (UniProt P37231); assay: ATG_hPPARg_XSP1: Attagene TRANS-FACTORIAL Multi-Species (XSP1) HepG2 Assay for human Peroxisome Proliferator-activated Receptor gamma (PPARg) (AID 2283800)
Summary of the method: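 Reporter mRNA induction, measured by RT-PCR with capillary electrophoresis 24 h after dosing, scored as gain over DMSO. Transfected HepG2 cells express exogenous NR-Gal4 chimeras driving GAL4-UAS reporters; medium includes 3 nM 6-alpha-fluorotestosterone.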

Measured: AC50

GAL4 Transcription Factor (Internal Marker), GAL4 (gene 855828), sequence (P04386 whole entry, looked up, the tested form may be a part): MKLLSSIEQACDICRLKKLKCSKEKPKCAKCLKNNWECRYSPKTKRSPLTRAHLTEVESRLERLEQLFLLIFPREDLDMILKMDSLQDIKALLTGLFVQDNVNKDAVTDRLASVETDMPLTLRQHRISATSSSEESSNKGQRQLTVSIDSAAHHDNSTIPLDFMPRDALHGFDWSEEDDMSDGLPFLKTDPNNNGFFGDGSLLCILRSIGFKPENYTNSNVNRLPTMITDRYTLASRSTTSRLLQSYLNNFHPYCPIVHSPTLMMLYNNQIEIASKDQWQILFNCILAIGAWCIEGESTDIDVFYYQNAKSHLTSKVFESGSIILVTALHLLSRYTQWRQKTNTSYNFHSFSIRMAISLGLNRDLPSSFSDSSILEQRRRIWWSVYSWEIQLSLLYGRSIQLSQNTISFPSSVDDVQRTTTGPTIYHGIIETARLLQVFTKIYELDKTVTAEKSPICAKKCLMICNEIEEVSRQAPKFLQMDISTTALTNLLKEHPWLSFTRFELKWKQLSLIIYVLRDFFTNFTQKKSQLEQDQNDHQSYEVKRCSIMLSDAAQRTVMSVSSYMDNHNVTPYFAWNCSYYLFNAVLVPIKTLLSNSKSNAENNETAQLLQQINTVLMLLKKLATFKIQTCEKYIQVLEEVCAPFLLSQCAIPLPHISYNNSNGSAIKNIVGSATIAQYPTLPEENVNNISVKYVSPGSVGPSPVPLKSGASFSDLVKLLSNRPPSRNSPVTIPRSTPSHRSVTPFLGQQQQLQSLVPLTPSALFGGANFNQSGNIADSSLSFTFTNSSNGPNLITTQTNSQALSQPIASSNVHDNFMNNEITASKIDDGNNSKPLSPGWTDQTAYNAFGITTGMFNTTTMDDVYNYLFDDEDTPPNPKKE
frog Thyroid hormone Receptor alpha (TRa), thra-a (gene 397942), sequence (P15204 whole entry, looked up, the tested form may be a part): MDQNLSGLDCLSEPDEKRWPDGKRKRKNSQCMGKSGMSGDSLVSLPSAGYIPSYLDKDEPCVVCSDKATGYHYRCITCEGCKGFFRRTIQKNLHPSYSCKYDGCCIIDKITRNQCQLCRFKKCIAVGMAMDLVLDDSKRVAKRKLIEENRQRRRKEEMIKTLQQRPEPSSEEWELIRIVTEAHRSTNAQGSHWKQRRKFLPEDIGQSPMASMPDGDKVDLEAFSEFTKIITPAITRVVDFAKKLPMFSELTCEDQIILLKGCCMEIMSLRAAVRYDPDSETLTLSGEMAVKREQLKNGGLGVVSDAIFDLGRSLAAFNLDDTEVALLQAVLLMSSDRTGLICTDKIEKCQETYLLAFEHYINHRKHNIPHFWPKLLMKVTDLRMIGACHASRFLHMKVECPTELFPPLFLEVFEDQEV
zebrafish Thyroid Hormone Receptor beta (TRb), thrb (gene 30607), sequence (Q9PVE4 whole entry, looked up, the tested form may be a part): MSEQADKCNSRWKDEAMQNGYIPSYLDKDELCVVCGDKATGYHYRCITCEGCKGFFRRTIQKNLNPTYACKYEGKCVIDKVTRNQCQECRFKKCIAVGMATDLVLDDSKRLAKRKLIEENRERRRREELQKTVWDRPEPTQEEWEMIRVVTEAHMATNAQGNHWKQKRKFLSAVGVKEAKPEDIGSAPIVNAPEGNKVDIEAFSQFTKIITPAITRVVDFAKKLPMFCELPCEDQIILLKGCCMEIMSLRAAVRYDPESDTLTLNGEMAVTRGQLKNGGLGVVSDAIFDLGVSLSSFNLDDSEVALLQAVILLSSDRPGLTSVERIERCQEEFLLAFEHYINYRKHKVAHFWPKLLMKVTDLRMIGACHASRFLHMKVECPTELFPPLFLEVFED
Nuclear receptor subfamily 1 group I member 2 (Mus musculus), sequence (O54915 whole entry, looked up, the tested form may be a part): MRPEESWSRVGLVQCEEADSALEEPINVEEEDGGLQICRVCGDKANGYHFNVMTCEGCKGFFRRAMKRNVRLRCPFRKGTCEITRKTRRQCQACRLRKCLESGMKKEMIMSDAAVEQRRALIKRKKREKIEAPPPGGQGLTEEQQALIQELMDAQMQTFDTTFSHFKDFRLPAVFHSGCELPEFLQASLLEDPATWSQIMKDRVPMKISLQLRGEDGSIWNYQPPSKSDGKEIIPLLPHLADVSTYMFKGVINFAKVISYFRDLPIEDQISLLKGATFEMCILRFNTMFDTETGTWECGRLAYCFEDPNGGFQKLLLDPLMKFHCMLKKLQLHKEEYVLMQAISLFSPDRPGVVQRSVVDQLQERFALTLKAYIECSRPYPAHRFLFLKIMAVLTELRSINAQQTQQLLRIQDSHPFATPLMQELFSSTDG
chicken Estrogen Receptor (ERa), ESR1 (gene 396099), sequence (P06212 whole entry, looked up, the tested form may be a part): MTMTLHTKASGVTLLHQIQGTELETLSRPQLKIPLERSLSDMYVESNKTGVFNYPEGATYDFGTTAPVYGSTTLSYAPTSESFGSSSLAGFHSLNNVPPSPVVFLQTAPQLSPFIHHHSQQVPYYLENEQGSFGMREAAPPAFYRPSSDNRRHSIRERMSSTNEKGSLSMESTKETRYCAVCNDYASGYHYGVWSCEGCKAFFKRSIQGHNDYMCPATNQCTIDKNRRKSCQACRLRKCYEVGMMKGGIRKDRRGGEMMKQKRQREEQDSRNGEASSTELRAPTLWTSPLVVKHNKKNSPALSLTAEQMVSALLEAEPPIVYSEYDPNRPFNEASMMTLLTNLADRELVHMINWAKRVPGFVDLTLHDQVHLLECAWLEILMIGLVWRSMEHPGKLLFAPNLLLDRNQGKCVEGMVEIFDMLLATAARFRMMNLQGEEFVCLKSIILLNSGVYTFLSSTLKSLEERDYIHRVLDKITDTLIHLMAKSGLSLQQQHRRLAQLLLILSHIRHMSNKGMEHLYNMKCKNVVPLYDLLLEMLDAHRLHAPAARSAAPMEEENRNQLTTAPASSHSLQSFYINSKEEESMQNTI
zebrafish Estrogen Receptor (ER1), esr1 (gene 259252), sequence (P57717 whole entry, looked up, the tested form may be a part): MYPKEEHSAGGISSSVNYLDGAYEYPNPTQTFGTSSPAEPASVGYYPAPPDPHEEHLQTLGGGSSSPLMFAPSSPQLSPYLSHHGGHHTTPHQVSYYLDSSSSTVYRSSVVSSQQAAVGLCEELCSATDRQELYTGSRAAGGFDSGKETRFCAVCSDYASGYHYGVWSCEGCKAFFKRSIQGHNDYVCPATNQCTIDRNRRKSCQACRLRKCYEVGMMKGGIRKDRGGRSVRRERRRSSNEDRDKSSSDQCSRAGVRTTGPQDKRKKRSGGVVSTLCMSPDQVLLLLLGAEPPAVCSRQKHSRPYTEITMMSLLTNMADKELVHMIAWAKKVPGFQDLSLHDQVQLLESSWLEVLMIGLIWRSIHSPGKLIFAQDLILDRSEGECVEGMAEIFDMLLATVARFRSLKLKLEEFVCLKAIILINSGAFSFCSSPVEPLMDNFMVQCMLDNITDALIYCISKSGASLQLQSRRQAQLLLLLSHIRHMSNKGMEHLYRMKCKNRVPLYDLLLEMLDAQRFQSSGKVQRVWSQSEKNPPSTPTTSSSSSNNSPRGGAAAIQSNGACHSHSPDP
Estrogen receptor beta (Homo sapiens), sequence (Q92731 whole entry, looked up, the tested form may be a part): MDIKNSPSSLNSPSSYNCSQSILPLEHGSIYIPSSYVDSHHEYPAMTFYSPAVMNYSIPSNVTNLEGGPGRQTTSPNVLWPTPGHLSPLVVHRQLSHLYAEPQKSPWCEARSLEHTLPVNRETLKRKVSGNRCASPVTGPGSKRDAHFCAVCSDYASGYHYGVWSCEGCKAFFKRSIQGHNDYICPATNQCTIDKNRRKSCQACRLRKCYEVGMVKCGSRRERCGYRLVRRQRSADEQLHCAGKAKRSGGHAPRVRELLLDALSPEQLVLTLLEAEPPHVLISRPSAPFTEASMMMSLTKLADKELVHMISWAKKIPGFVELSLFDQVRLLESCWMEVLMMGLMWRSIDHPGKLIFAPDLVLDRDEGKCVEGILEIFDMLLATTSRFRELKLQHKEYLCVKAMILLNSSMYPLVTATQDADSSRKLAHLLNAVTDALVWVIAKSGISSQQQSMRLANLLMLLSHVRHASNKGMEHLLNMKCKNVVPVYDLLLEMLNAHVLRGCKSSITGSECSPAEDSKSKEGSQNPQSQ
mouse Peroxisome Proliferator-activated Receptor gamma (PPARg), Pparg (gene 19016), sequence (P37238 whole entry, looked up, the tested form may be a part): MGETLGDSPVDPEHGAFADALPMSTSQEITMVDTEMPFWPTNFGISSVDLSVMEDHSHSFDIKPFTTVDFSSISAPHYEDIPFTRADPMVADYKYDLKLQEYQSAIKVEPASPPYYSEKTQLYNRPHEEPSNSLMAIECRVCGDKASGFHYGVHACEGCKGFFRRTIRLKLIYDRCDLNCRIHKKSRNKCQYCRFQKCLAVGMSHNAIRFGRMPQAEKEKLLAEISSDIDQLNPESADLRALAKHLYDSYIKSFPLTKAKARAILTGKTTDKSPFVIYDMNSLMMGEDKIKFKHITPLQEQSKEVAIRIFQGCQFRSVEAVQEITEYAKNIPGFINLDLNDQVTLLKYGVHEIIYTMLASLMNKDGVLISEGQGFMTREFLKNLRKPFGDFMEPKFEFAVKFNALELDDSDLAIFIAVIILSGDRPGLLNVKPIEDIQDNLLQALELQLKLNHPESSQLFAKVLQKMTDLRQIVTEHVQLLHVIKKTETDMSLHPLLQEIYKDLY
zebrafish Thyroid Hormone Receptor alpha (TRa), thraa (gene 30670), sequence (Q98867 whole entry, looked up, the tested form may be a part): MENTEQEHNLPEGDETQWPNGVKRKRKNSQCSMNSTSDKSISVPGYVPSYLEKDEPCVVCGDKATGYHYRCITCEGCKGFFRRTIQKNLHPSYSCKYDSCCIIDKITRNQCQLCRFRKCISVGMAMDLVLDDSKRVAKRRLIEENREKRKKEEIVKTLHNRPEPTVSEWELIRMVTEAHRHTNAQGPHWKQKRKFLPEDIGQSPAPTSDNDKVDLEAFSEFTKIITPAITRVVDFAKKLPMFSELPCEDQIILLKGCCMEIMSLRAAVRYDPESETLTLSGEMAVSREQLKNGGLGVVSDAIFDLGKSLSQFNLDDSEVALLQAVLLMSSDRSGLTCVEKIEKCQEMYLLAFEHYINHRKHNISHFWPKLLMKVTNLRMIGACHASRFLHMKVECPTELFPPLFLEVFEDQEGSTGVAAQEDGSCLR

CCCCC(CC)COC(=O)c1ccc(C(=O)OCC(CC)CCCC)c(C(=O)OCC(CC)CCCC)c1 (stereo unspecified)
inactive: [2] | [3] | [4]
active: [1] 100 µM and 11.9 µM | [3] 57.8 µM

c1ccc2c(c1)-c1cccc3cccc-2c13
active: [4] 27.7 µM
inactive: [1] | [5] | [2] | [3] | [4]

Clc1ccc(C(c2ccc(Cl)cc2)C(Cl)(Cl)Cl)cc1
active: [8] 100 µM | [9] 67.5 µM | [10] 2.67 µM | [3] 100 µM
inactive: [6] | [7] | [11] | [12] | [13] | [14] | [5]

Oc1ccc2ccc3cccc4ccc1c2c34
active: [1] 8.33 µM and 5.18 µM | [5] 1.64 µM and 1.79 µM | [3] 5.13 µM | [4] 9.01 µM and 2.69 µM
inactive: [3]

CCC[CH2][Sn]([Cl])([CH2]CCC)[CH2]CCC
inactive: [6] | [8] | [11] | [12] | [3]
active: [15] 0.0865 µM | [16] 0.228 µM | [17] 0.159 µM | [13] 0.084 µM | [14] 1.54 µM

C[C@]12C=CC3=C4CCC(=O)C=C4CC[C@H]3[C@@H]1CC[C@@H]2O
inactive: [6] | [7] | [11] | [12] | [13] | [14] | [1] | [5] | [3] | [4]
active: [18] 0.00534 µM

CCC(C)c1ccc(O)cc1 (stereo unspecified)
active: [1] 6.55 µM and 1.91 µM | [5] 5.47 µM and 2.25 µM | [3] 37.7 µM and 28.7 µM | [4] 6.12 µM and 3.68 µM
inactive: [2]

CCCCOC(=O)c1ccccc1C(=O)OCc1ccccc1
inactive: [6] | [7] | [8] | [16] | [13] | [14] | [5] | [2] | [18] | [3]
active: [9] 9.86 µM | [10] 3.81 µM | [1] 61.1 µM | [4] 46.7 µM

O=[N+]([O-])c1ccc(Oc2ccc(Cl)cc2Cl)cc1
inactive: [1] | [5] | [3] | [4]

CCCCCOC(=O)c1ccccc1C(=O)OCCCCC
inactive: [19] | [7] | [8] | [15] | [16] | [17] | [13] | [14] | [1] | [5] | [18] | [4]
active: [20] 31.9 µM | [9] 37.6 µM | [10] 5.96 µM

CC(C)(C)C(O)(CCc1ccc(Cl)cc1)Cn1cncn1 (stereo unspecified)
inactive: [1] | [2] | [3] | [4]

Clc1ccc(C(c2ccc(Cl)cc2)C(Cl)Cl)cc1
active: [9] 50.3 µM | [10] 24.6 µM | [14] 100 µM | [1] 11.6 µM | [4] 2.47 µM
inactive: [6] | [7] | [8] | [16] | [2] | [3]
